Values joined by “and” are separate entries in the source; they are usually repeats but may differ in a detail not shown here. Equal entries are not always repeated. Records with an inconclusive call do not appear. Some compounds were tested as several samples or in several runs, with calls that do not always agree. Active and inactive are the calls of the source. Unless noted, the call rests on the fitted dose curve; in most records, active means well fitted curve in the direction sought with a large enough effect; inconclusive means small, poorly fitted or top-dose-only effect, or another doubt; inactive means no such curve, though single readings can be large; an effect the other way counts as inactive or inconclusive.
Assays:
CAOV3 = experiment: Primary qHTS to identify gynecologic anti-cancer compounds using libraries of approved drugs and bioactive compounds (AID 1345084); conditions: Gynecologic cancer cell panel viability, ATPlite luminescence, 48 h; series mostly up to 57.5 µM; further: nearly all actives have a fitted effect of over 55% in size; further: potency means the concentration at half of the fitted maximal effect
In short: (§1)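 In this quantitative HTS, cell killing is estimated from loss of ATP-dependent luciferase light. Cells see five compound concentrations over a 48 h exposure.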

CASKI = experiment: as above; conditions: Gynecologic cancer cell panel viability, ATPlite luminescence, 48 h; series mostly up to 57.5 µM
In short: as §1

Es-2 = experiment: as above; conditions: Gynecologic cancer cell panel viability, ATPlite luminescence, 48 h; series mostly up to 57.5 µM
In short: as §1

HeLa = experiment: as above; conditions: Gynecologic cancer cell panel viability, ATPlite luminescence, 48 h; series mostly up to 57.5 µM
In short: as §1

Hek293T = experiment: as above; conditions: Gynecologic cancer cell panel viability, ATPlite luminescence, 48 h, control line for the selectivity index; series mostly up to 57.5 µM
In short: as §1

JEG-3 = experiment: as above; conditions: Gynecologic cancer cell panel viability, ATPlite luminescence, 48 h; series mostly up to 57.5 µM
In short: as §1

OV90 = experiment: as above; conditions: Gynecologic cancer cell panel viability, ATPlite luminescence, 48 h; series mostly up to 57.5 µM
In short: as §1

PA-1 = experiment: as above; conditions: Gynecologic cancer cell panel viability, ATPlite luminescence, 48 h; series mostly up to 57.5 µM
In short: as §1

SKOV3 = experiment: as above; conditions: Gynecologic cancer cell panel viability, ATPlite luminescence, 48 h; series mostly up to 57.5 µM
In short: as §1

Tov-21-G = experiment: as above; conditions: Gynecologic cancer cell panel viability, ATPlite luminescence, 48 h; series mostly up to 57.5 µM
In short: as §1

Tov112D = experiment: as above; conditions: Gynecologic cancer cell panel viability, ATPlite luminescence, 48 h; series mostly up to 57.5 µM
In short: as §1

[1] = Drug repurposing screens with cells derived from glioblastoma tumor samples (AID 1345199); conditions: GBM patient neurospheres viability, ATP luminescence, 48 h; further: nearly all actives have a fitted effect of over 40% in size; further: potency means the concentration at half of the fitted maximal effect; on activity, negative = cell killing: on the % scale 0 is the no-effect control and ±100 the full control effect
In short: (§2)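 Primary testing used CD133+ neurospheres from four GBM patients, seven concentrations, 48 h exposure and ATP-based viability; confirmation added three slower-growing patient lines.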

astro = experiment: as above; conditions: viability, ATP luminescence, 48 h; series mostly up to 45.9 µM
In short: as §2

[2] = target: Nuclear receptor subfamily 1 group I member 2 (Rattus norvegicus) (UniProt Q9R1A7); experiment: qHTS assay for small molecule activators of the rat pregnane X receptor (rPXR) signaling pathway (AID 651751; call rule not given here; further: 0% is about no effect); conditions: rPXR reporter cells, luciferase (One-Glo), 24 h
Chain of Nuclear receptor subfamily 1 group I member 2 (Rattus norvegicus) (Q9R1A7 whole entry, looked up): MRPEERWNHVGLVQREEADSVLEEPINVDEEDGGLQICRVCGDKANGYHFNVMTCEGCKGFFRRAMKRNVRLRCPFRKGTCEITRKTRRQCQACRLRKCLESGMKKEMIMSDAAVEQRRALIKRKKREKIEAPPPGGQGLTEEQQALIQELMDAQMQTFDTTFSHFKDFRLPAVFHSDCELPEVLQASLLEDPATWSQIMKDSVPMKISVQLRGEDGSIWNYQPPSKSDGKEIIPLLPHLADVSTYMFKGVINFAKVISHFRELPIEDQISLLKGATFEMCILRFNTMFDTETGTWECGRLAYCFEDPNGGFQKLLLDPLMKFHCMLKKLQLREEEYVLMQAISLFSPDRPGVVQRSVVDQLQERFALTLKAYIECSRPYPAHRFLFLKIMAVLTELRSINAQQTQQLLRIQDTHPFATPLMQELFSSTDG

[3] = qHTS assay for small molecule activators of the human pregnane X receptor (PXR) signaling pathway (AID 720659; call rule not given here; further: 0% is about no effect)
[4] = qHTS assay to identify inhibitors of the type 1 interferon - major histocompatibility complex class I in skeletal muscle: Counter screen cell viability and HiBit confirmation (AID 1347412); conditions: iHSKM muscle cells + IFN-b, HiBiT or CellTiter-Glo, 24 h; Potency: HiBiT unless noted; Viability, at 45.9 µM (top of the series); further: on the % scale 0 is the no-effect control and ±100 the full control effect; nearly all actives have a fitted effect of over 60% in size
In short: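 Human myoblast knock-in line, 4.0 ng/ml IFN-beta stimulation, 24 h compound treatment. Endpoints: HiBiT lytic luminescence (HLA-B level) and CellTiter Glo (ATP). Dosing 12 concentrations, 3-fold steps, 46 uM highest final.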

[5] = at 46.1 µM (top of the series), tumour line C
[6] = at 45.9 µM (top of the series), tumour line B
[7] = at 45.9 µM (top of the series), tumour line D
[8] = at 20 µM (top of the series), tumour line C
[9] = at 21.2 µM (top of the series), tumour line B
[10] = at 46 µM (top of the series), tumour line A
[11] = at 21.2 µM (top of the series), tumour line D

CC(=O)O[C@]1(C(C)=O)CC[C@H]2[C@@H]3C[C@H](C)C4=CC(=O)CC[C@]4(C)[C@H]3CC[C@@]21C
inactive: Potency (CAOV3) | Potency (CASKI) | Potency (Es-2) | Potency (HeLa) | Potency (Hek293T) | Potency (JEG-3) | Potency (OV90) | Potency (PA-1) | Potency (SKOV3) | Potency (Tov-21-G) | Potency (Tov112D) | activity, negative = cell killing [1, 5] -19.7% | Potency (astro)
active: Potency ([1]; tumour line A) 17.8 µM

CCC(=O)c1c(O)cc(O)cc1O
inactive: Potency (CAOV3) | Potency (CASKI) | Potency (Es-2) | Potency (HeLa) | Potency (Hek293T) | Potency (JEG-3) | Potency (OV90) | Potency (PA-1) | Potency (SKOV3) | Potency (Tov-21-G) | Potency (Tov112D) | activity, negative = cell killing [1, 6] -0.713% | activity, negative = cell killing [1, 7] -16.2% | activity, negative = cell killing [1, 5] -2.44% | Potency (astro)

CN(C)CCOc1ccccc1Cc1ccccc1
inactive: Potency (CAOV3) | Potency (CASKI) | Potency (Es-2) | Potency (HeLa) | Potency (Hek293T) | Potency (JEG-3) | Potency (OV90) | Potency (PA-1) | Potency (SKOV3) | Potency (Tov-21-G) | Potency (Tov112D) | activity, negative = cell killing [1, 6] -0.223% | activity, negative = cell killing [1, 7] -22.7% | activity, negative = cell killing [1, 5] -17.3% | Potency (astro)

COc1cc(N)c(Cl)cc1C(=O)NC1CCN(CCCOc2ccc(F)cc2)CC1OC (stereo not drawn)
active: Potency (OV90) 25.1 µM | Potency ([1]; tumour line A) 5.62 µM
inactive: Potency (CAOV3) | Potency (CASKI) | Potency (Es-2) | Potency (HeLa) | Potency (Hek293T) | Potency (JEG-3) | Potency (PA-1) | Potency (SKOV3) | Potency (Tov-21-G) | Potency (Tov112D) | activity, negative = cell killing [1, 8] -1.31% | activity, negative = cell killing [1, 9] -11.4% | Potency (astro)

CC1(C)OC[C@@H](COC(=O)CCc2ccc(OC[C@@H](O)CNCCNC(=O)N3CCOCC3)cc2)O1
inactive: Potency (CAOV3) | Potency (CASKI) | Potency (Es-2) | Potency (HeLa) | Potency (Hek293T) | Potency (JEG-3) | Potency (OV90) | Potency (PA-1) | Potency (SKOV3) | Potency (Tov-21-G) | Potency (Tov112D) | activity, negative = cell killing [1, 6] -1.97% and -1.33% | activity, negative = cell killing [1, 7] -8.36% and -5.13% | activity, negative = cell killing [1, 5] 1.06% and -5.37% | Potency (astro)

CC(O)C(=O)O (stereo not drawn)
inactive: Potency (CAOV3) | Potency (CASKI) | Potency (Es-2) | Potency (HeLa) | Potency (Hek293T) | Potency (JEG-3) | Potency (OV90) | Potency (PA-1) | Potency (SKOV3) | Potency (Tov-21-G) | Potency (Tov112D) | activity, negative = cell killing [1, 6] -5.68% | activity, negative = cell killing [1, 7] -11.1% | activity, negative = cell killing [1, 10] -8.3% | activity, negative = cell killing [1, 5] -6.94% | max response [2] 2.35% | outcome [3]

CCN(CC)CCNC(=O)COc1ccc(Cl)cc1
inactive: Potency (CAOV3) | Potency (CASKI) | Potency (Es-2) | Potency (HeLa) | Potency (Hek293T) | Potency (JEG-3) | Potency (OV90) | Potency (PA-1) | Potency (SKOV3) | Potency (Tov-21-G) | Potency (Tov112D) | activity, negative = cell killing [1, 6] 1.81% | activity, negative = cell killing [1, 7] -18.1% | Potency (astro)

CN(C)CCCOc1nn(Cc2ccccc2)c2ccccc12
active: Potency ([1]; tumour line A) 1.58 µM | Potency ([1]; tumour line D) 7.08 µM
14.1 µM (active) and inactive: Potency (OV90)
31.6 µM (active) and inactive: Potency (PA-1) | Potency (Tov-21-G)
inactive: Potency (CAOV3) | Potency (CASKI) | Potency (Es-2) | Potency (HeLa) | Potency (Hek293T) | Potency (JEG-3) | Potency (Tov112D) | activity, negative = cell killing [1, 8] -16.8% | Potency (astro)
22.4 µM (active) and inactive: Potency (SKOV3)

CN1CCN(C(c2ccccc2)c2ccccc2)CC1
inactive: Potency (CAOV3) | Potency (CASKI) | Potency (Es-2) | Potency (HeLa) | Potency (Hek293T) | Potency (JEG-3) | Potency (OV90) | Potency (PA-1) | Potency (SKOV3) | Potency (Tov-21-G) | Potency (Tov112D) | activity, negative = cell killing [1, 8] -1.97% | activity, negative = cell killing [1, 9] -1.95% | activity, negative = cell killing [1, 11] -26.8% | Potency (astro)

CCCCCCc1ccc(O)cc1O
inactive: Potency (CAOV3) | Potency (CASKI) | Potency (Es-2) | Potency (HeLa) | Potency (Hek293T) | Potency (JEG-3) | Potency (OV90) | Potency (PA-1) | Potency (SKOV3) | Potency (Tov-21-G) | Potency (Tov112D) | activity, negative = cell killing [1, 6] -28.1% | activity, negative = cell killing [1, 5] -19.2% | max response [2] -4.98% and -0.286% | outcome [3]
active: Potency ([1]; tumour line A) 10 µM

CCCC(=O)O[C@]1(C(=O)CO)CC[C@H]2[C@@H]3CCC4=CC(=O)CC[C@]4(C)[C@H]3[C@@H](O)C[C@@]21C
inactive: Potency (CASKI) | Potency (Es-2) | Potency (HeLa) | Potency (Hek293T) | Potency (JEG-3) | Potency (OV90) | Potency (PA-1) | Potency (SKOV3) | Potency (Tov-21-G) | Potency (Tov112D) | activity, negative = cell killing [1, 6] 1.95% | activity, negative = cell killing [1, 7] -21.3% | activity, negative = cell killing [1, 10] -2.7% | activity, negative = cell killing [1, 5] 6.32% | Potency (astro) | Potency [4]
active: Potency (CAOV3) 3.55 µM

CCN(CC)C(=O)N1CCN(C)CC1
inactive: Potency (CAOV3) | Potency (CASKI) | Potency (Es-2) | Potency (HeLa) | Potency (Hek293T) | Potency (JEG-3) | Potency (OV90) | Potency (PA-1) | Potency (SKOV3) | Potency (Tov-21-G) | Potency (Tov112D) | activity, negative = cell killing [1, 9] -9.76% | activity, negative = cell killing [1, 11] -28.5% | activity, negative = cell killing ([1]; at 21.3 µM (top of the series), tumour line A) -8.09% | Potency (astro)

From PubChem BioAssay (NCATS)
